# Test results published in ChEMBL document CHEMBL3988442, “University of Dundee, Small-Polar-MMV Screening Library” (2021).
# Hit rate of the full screen: of about 48,000 compounds, about 13,000 (27%) showed an effect of 50% or more. Some of the results follow.
# Test system: Wolbachia pipientis
# Assay: Anti-Wolbachia Cell-Based Screen
# Type: functional
# Design: scale not given: in the data most compounds retested in dose-response had high values
# Settings: 5 µM
row,Compound,Percent Effect [%]
1,CN(C(=O)Nc1ccccn1)C1CCCN(c2ccccc2)C1=O (stereo unspecified),-3.011
2,CCCNC(=O)c1ccc(-c2ccco2)[nH]c1=O,7.034
3,Cc1cc(C(=O)N2CCCC2c2nc(C)cc(O)n2)on1 (stereo unspecified),93.31
4,O=C(Nc1cccnc1)C1CCCN(c2cc(-n3cccn3)ncn2)C1 (stereo unspecified),-6.997
5,Cc1nc2c(c(NC3CC3)n1)CCN(C(=O)C1(C#N)CC1)CC2,-9.329
6,Cc1ncccc1OC1(C(=O)NCCC2CCCN2C)CCNCC1 (stereo unspecified),17.07
7,CC(CCSc1ccccc1)N1CCN(C(=O)c2ccccc2O)CC1 (stereo unspecified),4.975
8,O=C(NC1CC2(CCN(CCO)CC2)c2ccccc21)c1ccsc1.O=C(O)C(F)(F)F (stereo unspecified),-2.437
9,COCCN1C[C@H]2[C@@H](C1)N(Cc1ccc(C)o1)CC[C@H]2OC,6.788
10,Cc1nc(N2CCCC2)nc(C)c1NS(=O)(=O)c1ccccc1F,-5.726
11,Cc1ccc2c(c1)c(CNC(=O)C1CC(=O)N(C3CC3)C1)nn2C (stereo unspecified),1.98
12,CC(C)c1nnc2ccc(N3CCC(C(N)=O)CC3)nn12,13.6
13,CN1CCN(Cc2cccnc2)C2(CCN(C3CCOCC3)C2)C1=O.O=C(O)C(F)(F)F.O=C(O)C(F)(F)F.O=C(O)C(F)(F)F (stereo unspecified),4.033
14,OC1CN(Cc2ccccc2)CCN(c2ccncc2)C1 (stereo unspecified),12.72
15,CN(C)C1CCCN(C(=O)c2ccc3sc4c(c3c2)CCNC4=O)CC1 (stereo unspecified),-3.9
16,O=C(Cc1ccc(F)cc1)NCCNCC1CNc2ccnn2C1 (stereo unspecified),-7.839
17,COCc1noc(Cn2ccc3ccccc3c2=O)n1,-17.57
18,Cc1noc(C)c1CN(C)CC(=O)/N=c1\cc[nH]n1C(C)C1CC1 (stereo unspecified),-5.789
19,COc1ccc(C)c2c1N(C(=O)c1ccc3nnc(C)n3c1)CCC2,-2.27
20,CC(Nc1cccc(CN2CCOC2=O)c1)C(=O)Nc1ccccc1F (stereo unspecified),-4.647
21,CCc1ccc(CN2CCc3[nH]nc(C(=O)N4CCNC(=O)C4)c3C2)o1,-23.7
22,COc1ccccc1CC(=O)N1CCCC(n2nc(C)cc2C)C1 (stereo unspecified),7.114
23,COc1ccc(CN2CC[C@@]3(C2)[C@H](O)CN(C)S3(=O)=O)cc1F,137.9
24,COc1cccc(CN2CCC3(CC2)CCN(c2ncccn2)C3)c1.O=C(O)C(F)(F)F.O=C(O)C(F)(F)F,13.94

row,Compound,Percent Effect [%]
1,Cc1noc2ncc(C(=O)N3CCCC(n4cccn4)C3)cc12 (stereo unspecified),-8.644
2,CCc1nc(C)c(C(C)N(C)CCOC)s1 (stereo unspecified),-4.092
3,Cc1cc(C2CCCN(C(=O)c3cccnc3)C2)ccn1 (stereo unspecified),84.57
4,CCCC1CCCN(C(=O)CNC(=O)c2ccoc2C)CC1 (stereo unspecified),7.571
5,CCn1cnc(NC(=O)N2CCCC(c3ccccc3)CC2)n1 (stereo unspecified),1.274
6,COCC1Cn2nnc(-c3cnn(C)c3)c2CN1Cc1ccc(C)o1 (stereo unspecified),87.7
7,CN(Cc1ccccc1)C1(C(=O)O)Cc2ccccc2C1,1.396
8,Cc1cc(-c2cccc(-c3ccn(CCCO)n3)c2)nc(N(C)C)n1,105.4
9,O=C1C(N2CCOC3(CCCC3)C2)CCN1C1CC1 (stereo unspecified),15.83
10,CCC(CC)n1nc(C)cc1NC(=O)C1CCCO1 (stereo unspecified),0.9599
11,CN(C)C(=O)CCC(=O)N1CCC2(CC1)COC2,-20.99
12,CS(=O)(=O)Cc1ccc(CNC(=O)c2cccnc2O)cc1,12.39
13,CCc1nnc2n1CCN(C(=O)c1cc3ccc(F)cc3nc1C)C2,4.903
14,CC(NCC1CCN(CCO)CC1)c1cccc(Cl)c1 (stereo unspecified),-3.921
15,CC(C)N(Cc1ccc(C(F)(F)F)nc1)Cc1cnn(C)c1,15.8
16,COCC(=O)N1CCN(Cc2coc(-c3cccc(F)c3)n2)CC1,-10.41
17,COc1cc(Cl)ccc1C(=O)NCc1n[nH]c(C)n1,-9.051
18,O=C(O)c1cc(-c2cccs2)nc2c(Cl)cnn12,80.97
19,CSc1ccc(-c2nc(CN3CCCC(CNC(C)=O)C3)c(C)o2)cc1 (stereo unspecified),24.94
20,Cc1cc(C)n(CC2(CNC(=O)C(c3ccc(F)cc3)N(C)C)CC2)n1 (stereo unspecified),1.569
21,Cc1cncc(C2CCCN(C(=O)c3cn(C)nc3C)C2)n1 (stereo unspecified),117.2
22,c1ccc(CN(Cc2cccc3cnccc23)CC2CCCO2)nc1 (stereo unspecified),15.94
23,CN1CCC2(CC1)Cc1ccccc1CN(C(=O)CN)C2,99.69
24,CN(C)CCN1C[C@@H]2OCCN(Cc3cnn(C)c3)[C@@H]2C1,-15.62

row,Compound,Percent Effect [%]
1,CNC(=O)c1cnc2c(C)csc2c1,142.5
2,Cc1cc(C(=O)N2CCCC2Cn2nc(C)cc2C)on1 (stereo unspecified),-0.3102
3,Cc1cnccc1-c1cnn(CCNC(=O)C(C)(C)C)c1C1CC1.Cl,128.5
4,CCCS(=O)(=O)c1ncc(CN2CCC(CO)CC2)n1CC1CCCO1 (stereo unspecified),10.89
5,CCNc1nc(-c2cccnc2)c(-c2ccnc(NS(C)(=O)=O)n2)s1,73.47
6,Cc1nccc(N[C@H]2CN(CCS(C)(=O)=O)C[C@@H]2C2CC2)n1,-10.57
7,COC(C(=O)NCc1c(C)nc2cc(=O)[nH]n2c1C)c1ccccc1 (stereo unspecified),-2.131
8,CC(C)N1CCOCC2(CCCN(C(=O)c3cn(C)cn3)C2)C1.O=C(O)C(F)(F)F (stereo unspecified),-9.46
9,COCc1noc(CCNC(=O)c2ccc(C3CCCO3)s2)n1 (stereo unspecified),-0.9385
10,COCC1CN(Cc2ccsc2)Cc2cnn(C)c21 (stereo unspecified),97.33
11,Cc1noc(C(C)N2CCN(Cc3noc(C4CC4)n3)CC2)n1 (stereo unspecified),1.427
12,Cc1sc(C(=O)NC(C)C)cc1S(=O)(=O)N(C)C,135.1
13,COCCNC(=O)c1cccnc1Oc1ccc(Cl)cc1,115.3
14,Cc1nc(N)sc1C(=O)N1CCCC(COc2ccc(F)cc2)C1 (stereo unspecified),-20.41
15,Cc1nc(CN2CCCC2c2noc(C(C)C)n2)oc1C (stereo unspecified),98.12
16,O=C(COCc1ccccc1)N1CCN(Cc2ccccc2F)C(=O)C1,-37.48
17,CCOc1ncccc1C(=O)N1CCCC(c2nncn2C)C1 (stereo unspecified),139.9
18,Cc1cc2cc(C(=O)N3CC[C@H](O)[C@]4(CCCO4)C3)ccc2o1,1.113
19,CC(C)CC(=O)Nc1c(-c2ccc(F)cc2)ncn1C,20.71
20,CC(C)NC(=O)[C@@H]1C[C@@H]2CCN(Cc3ccoc3)C[C@H]2O1.O=C(O)C(F)(F)F,74.8
21,O=C(O)C(F)(F)F.O=C(c1ccccc1)N1CCS(=O)(=O)[C@@H]2CCNCC[C@@H]21,-7.979
22,COc1ccc(S(=O)(=O)N2CCC(S(C)(=O)=O)CC2)cc1C,-19.61
23,CCOCC(O)CN1CCN(C(=O)c2ccnc(N(C)C)c2)CC1 (stereo unspecified),-11.71
